Results on 11 compounds are retold here after ChEMBL document CHEMBL3988442, “University of Dundee, Small-Polar-MMV Screening Library” (2021).

What all share (parameters): scale not given: direction of the effect not stated beside the values
In test [1] the target is Protein translocase subunit SecA (Escherichia coli (strain K12)) (UniProt P10408). Put plainly: Assay to Identify E. coli SecA ATPase Inhibitors. In kind it is functional. To be noted: 30 µM.
For test [2], the target named is T1, Ubiquitin-activating enzyme e1, putative (Leishmania donovani (strain BPK282A1)) (UniProt E9BSI1).
T1 sequence (whole entry): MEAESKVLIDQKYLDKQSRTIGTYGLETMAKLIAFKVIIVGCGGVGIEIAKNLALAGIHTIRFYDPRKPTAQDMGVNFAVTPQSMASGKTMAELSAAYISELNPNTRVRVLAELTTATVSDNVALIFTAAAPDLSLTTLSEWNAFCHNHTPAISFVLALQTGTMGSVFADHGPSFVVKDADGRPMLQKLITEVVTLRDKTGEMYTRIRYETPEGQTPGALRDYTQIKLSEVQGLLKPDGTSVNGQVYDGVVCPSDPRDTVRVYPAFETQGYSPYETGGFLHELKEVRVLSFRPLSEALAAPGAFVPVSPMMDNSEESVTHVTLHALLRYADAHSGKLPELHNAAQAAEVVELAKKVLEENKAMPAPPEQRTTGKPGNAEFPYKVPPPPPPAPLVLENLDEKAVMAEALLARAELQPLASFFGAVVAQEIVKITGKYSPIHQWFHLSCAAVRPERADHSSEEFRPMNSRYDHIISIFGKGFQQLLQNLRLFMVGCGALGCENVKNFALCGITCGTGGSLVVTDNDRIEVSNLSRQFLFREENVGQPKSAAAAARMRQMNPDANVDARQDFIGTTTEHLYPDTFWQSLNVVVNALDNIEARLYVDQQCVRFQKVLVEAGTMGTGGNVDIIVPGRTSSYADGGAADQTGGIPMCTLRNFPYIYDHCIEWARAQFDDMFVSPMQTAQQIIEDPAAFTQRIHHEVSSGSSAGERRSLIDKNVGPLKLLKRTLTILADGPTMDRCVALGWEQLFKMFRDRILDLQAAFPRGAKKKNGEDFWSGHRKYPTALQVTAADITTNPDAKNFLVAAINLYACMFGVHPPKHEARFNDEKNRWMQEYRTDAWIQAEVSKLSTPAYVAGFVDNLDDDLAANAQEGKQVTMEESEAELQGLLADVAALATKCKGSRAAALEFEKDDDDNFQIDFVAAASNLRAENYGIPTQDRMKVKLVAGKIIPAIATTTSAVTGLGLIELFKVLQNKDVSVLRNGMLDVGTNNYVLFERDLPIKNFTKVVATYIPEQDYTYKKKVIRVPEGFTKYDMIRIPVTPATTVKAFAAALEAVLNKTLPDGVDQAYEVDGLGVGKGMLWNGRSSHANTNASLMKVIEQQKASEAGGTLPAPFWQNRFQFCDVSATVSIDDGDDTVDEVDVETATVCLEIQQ
Nature of the test: Leishmania donovani Ubiquitin Activating Enzyme (LdE1). The format is functional. The settings on record: 30 µM.

Test [3] deals with Sialic acid-binding Ig-like lectin 9 (Homo sapiens) (UniProt Q9Y336). Put plainly: Hs-Siglec9 ALPHAscreen SOP 20170721. The settings on record: 10 µM. A general note: Bead proximity is the source of the signal in Alpha formats.
The subject of a further test is Trypanosoma cruzi. Put plainly: Trypanosoma cruzi phosphomannomutase and mannose-1-phosphate guanylyltransferase assay. The format is functional. The settings on record: 10 µM.
In test [4] the target is T2, Arginase-2, mitochondrial (Homo sapiens) (UniProt P78540).
T2 sequence (whole entry): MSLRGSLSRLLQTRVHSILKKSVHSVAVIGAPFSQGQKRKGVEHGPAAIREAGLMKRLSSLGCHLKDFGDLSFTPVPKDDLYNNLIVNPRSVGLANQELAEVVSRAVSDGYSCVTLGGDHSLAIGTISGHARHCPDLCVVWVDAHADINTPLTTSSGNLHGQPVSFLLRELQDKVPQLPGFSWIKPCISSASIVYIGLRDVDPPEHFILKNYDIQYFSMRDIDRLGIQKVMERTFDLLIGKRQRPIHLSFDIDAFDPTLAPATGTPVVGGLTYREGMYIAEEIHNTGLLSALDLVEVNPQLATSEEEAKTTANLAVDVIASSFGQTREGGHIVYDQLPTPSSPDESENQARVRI
Nature of the test: in vitro enzyme assay to detect the production of urea directly proportional to the activity of Arginase II. Note: in the data most compounds retested in dose-response had high values. In kind it is functional. The settings on record: 33.3 µM.

Test [5] addresses T3, Proteasome subunit beta (Trypanosoma cruzi) (UniProt O96673).
T3 sequence (whole entry): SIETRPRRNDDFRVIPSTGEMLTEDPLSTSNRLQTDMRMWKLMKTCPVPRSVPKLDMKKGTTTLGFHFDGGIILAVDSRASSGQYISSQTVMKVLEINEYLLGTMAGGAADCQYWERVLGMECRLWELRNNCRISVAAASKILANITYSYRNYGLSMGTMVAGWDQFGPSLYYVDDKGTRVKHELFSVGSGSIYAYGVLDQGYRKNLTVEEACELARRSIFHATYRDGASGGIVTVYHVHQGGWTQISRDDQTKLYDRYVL
Put plainly: Trypanosoma cruzi proteasome chymotrypsin-like activity (TcProtChymo) assay. Note: in the data most compounds retested in dose-response had high values. The format is functional. To be noted: 9.37 µM.

The species entered for the next test is Homo sapiens. Put plainly: To identify inhibition of the IFN signalling (Jak-Stat) pathway via expression of an eGFP reporter gene under the control of an IFN-stimulated response element (ISRE) containing MxA promoter. The settings on record: 30 µM. The format is functional. For orientation: A reporter such as luciferase makes a cellular process visible.
For test [6], the target named is T4, Tyrosyl-tRNA synthetase, putative (Trypanosoma cruzi (strain CL Brener)) (UniProt Q4DSP6).
T4 sequence (whole entry): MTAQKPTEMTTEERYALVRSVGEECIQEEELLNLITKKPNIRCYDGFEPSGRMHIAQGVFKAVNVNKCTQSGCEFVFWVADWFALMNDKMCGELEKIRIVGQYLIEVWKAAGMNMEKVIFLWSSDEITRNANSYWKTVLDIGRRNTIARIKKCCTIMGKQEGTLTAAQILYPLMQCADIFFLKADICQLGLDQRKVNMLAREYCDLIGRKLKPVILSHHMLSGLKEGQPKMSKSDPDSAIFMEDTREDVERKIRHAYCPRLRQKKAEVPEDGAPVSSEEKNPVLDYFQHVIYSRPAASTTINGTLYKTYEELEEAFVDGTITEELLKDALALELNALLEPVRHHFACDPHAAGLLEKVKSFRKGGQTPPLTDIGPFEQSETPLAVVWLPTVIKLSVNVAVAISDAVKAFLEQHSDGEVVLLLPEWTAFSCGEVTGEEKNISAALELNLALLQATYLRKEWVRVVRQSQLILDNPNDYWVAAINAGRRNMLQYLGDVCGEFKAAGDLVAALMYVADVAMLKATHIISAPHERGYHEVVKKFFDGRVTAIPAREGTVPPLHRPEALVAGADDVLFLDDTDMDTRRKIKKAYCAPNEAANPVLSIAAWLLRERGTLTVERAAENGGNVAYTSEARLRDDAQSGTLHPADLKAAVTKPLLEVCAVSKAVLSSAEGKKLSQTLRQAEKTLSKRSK
Nature of the test: Trypanosoma cruzi tyrosyl tRNA synthetase (TcYRS) _High Tyrosine SOP. Note: in the data most compounds retested in dose-response had high values. In kind it is functional. To be noted: 30 µM.

The target of test [7] is T4, Tyrosyl-tRNA synthetase, putative (Trypanosoma cruzi (strain CL Brener)). Nature of the test: Trypanosoma cruzi tyrosyl tRNA synthetase (TcYRS) SOP. In kind it is functional. To be noted: 30 µM.
For test [8], the target named is Chromo domain-containing protein 1 (Saccharomyces cerevisiae (strain ATCC 204508 / S288c) (Baker's yeast)) (UniProt P32657). Put plainly: ScCHD-1 Enzyme Inhibition Assay. Note: in the data most compounds retested in dose-response had high values. The settings on record: 30 µM. The format is functional.

Molecules are shown by their SMILES. For some assays here: Entries with a potency or affinity are not part of this list.

Chain of Sialic acid-binding Ig-like lectin 9 (Homo sapiens) (Q9Y336 whole entry): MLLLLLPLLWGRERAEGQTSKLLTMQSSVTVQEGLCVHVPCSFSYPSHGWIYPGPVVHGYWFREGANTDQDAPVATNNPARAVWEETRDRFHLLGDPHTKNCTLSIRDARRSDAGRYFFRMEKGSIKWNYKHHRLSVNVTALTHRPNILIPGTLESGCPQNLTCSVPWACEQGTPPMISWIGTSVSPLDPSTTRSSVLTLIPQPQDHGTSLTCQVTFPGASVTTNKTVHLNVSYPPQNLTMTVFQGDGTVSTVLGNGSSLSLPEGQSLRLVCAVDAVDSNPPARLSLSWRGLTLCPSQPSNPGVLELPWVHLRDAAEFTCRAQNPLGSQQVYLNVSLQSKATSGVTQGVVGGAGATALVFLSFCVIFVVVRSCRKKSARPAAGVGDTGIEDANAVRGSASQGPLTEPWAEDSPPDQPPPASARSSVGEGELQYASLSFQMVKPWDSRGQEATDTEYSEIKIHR
Chain of Chromo domain-containing protein 1 (Saccharomyces cerevisiae (strain ATCC 204508 / S288c) (Baker's yeast)) (P32657 whole entry, the tested form may be a part): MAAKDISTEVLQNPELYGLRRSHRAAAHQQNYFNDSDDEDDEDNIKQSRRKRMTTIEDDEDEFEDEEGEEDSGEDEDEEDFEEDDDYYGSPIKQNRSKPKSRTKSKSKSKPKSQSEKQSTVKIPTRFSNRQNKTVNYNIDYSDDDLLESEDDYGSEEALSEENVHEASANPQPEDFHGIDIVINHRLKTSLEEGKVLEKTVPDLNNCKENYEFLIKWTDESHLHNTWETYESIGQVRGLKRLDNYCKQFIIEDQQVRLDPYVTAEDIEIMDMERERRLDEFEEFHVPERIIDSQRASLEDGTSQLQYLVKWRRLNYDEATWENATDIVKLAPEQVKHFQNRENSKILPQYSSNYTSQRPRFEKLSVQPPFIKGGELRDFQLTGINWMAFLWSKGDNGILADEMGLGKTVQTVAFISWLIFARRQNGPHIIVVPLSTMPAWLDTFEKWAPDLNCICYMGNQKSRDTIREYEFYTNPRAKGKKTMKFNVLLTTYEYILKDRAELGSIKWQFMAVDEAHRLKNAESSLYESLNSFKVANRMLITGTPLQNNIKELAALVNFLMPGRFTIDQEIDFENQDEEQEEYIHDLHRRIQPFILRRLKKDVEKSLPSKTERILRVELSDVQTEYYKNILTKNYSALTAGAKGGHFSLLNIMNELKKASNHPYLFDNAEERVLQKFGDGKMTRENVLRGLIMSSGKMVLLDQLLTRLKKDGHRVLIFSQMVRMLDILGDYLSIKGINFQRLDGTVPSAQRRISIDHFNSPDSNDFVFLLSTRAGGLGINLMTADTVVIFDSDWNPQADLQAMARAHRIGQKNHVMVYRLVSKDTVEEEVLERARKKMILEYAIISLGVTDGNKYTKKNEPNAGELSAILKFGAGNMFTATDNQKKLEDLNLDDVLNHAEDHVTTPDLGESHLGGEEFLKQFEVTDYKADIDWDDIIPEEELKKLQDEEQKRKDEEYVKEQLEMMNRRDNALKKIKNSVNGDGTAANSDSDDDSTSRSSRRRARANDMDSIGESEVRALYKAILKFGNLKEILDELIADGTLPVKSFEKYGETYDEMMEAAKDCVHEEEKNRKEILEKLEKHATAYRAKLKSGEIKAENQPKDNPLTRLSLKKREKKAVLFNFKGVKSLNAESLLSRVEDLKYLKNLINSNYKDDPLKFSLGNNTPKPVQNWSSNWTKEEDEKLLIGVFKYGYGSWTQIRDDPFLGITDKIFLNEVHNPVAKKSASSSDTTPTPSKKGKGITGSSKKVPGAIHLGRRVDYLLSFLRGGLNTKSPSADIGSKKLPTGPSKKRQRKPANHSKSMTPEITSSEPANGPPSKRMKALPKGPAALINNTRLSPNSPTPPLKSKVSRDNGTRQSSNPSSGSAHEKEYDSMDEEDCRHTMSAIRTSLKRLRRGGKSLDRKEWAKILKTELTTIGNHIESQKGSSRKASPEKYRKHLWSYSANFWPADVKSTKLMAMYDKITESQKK
Chain of Protein translocase subunit SecA (Escherichia coli (strain K12)) (P10408 whole entry): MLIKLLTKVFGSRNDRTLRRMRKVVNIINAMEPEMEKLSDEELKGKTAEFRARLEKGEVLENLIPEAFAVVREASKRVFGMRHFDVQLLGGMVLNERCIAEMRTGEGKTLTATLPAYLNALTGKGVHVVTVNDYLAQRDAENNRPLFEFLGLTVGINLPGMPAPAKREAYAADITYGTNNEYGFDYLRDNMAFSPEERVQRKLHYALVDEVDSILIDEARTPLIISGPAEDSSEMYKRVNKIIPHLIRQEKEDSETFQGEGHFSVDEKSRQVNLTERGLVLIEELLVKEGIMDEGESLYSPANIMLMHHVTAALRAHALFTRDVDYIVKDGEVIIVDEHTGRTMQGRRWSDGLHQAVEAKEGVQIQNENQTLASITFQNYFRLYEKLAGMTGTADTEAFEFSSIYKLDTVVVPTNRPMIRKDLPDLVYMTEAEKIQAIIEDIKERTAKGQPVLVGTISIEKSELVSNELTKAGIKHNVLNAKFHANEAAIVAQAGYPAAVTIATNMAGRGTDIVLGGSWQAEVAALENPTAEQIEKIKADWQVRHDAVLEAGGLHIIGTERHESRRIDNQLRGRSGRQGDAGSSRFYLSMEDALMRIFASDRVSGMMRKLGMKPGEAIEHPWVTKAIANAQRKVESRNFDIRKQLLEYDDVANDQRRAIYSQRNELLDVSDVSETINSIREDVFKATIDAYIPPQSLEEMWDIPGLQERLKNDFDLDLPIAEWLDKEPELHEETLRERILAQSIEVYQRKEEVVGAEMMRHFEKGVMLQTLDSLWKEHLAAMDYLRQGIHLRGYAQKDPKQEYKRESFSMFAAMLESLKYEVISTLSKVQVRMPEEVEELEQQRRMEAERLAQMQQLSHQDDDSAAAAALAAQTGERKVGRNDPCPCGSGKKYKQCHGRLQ

Take `Nc1nc2nc(C3CCCN(C(=O)c4cscn4)C3)ccc2s1` (stereo not given): the Percent Effect in test [1] is 0.0997%; in [2] it was 22.7%; in [3] it was -9.01%; with Trypanosoma cruzi, 3.55%; in [4], -9.29%; in test [5], 19.1%. For the same compound, the Percent Effect was 25.7% in the test listed under Homo sapiens, 0% in test [6], 7.5% in test [7] and -22.1% in test [8].

For the compound `Cc1cc(C)n(C2CCCN(C(=O)c3c(C)c(C)n[nH]c3=O)C2)n1` (stereo not given), the Percent Effect in test [1] was -1.62%; in test [2], 8%; in test [3], 4.21%; in the test on Trypanosoma cruzi it was -4.62%; in test [4] it was 0.887%; in [5], 4.16%. The Percent Effect in the test listed under Homo sapiens was 17.4%; in [6] it was 1.58%; in test [7], 2.56%; in test [8], -4.78%.

Turning to `CC(=O)NCCC(=O)NCc1cccnc1-n1cnc2ccccc21`, the Percent Effect in test [1] is 0.292%; in test [2] it was 0%; in [3], 2.93%; in the test with Trypanosoma cruzi it was 6.69%; in test [4], 12.2%; in [5], 1.71%. For the same compound, the Percent Effect in the test listed under Homo sapiens is -5.79%; in [6], -0.532%; in test [7], 2.44%; in [8] it was 98.3%.

As for `O=C1CC(c2ccco2)c2sc(C(=O)O)c(-c3ccccc3)c2N1` (stereo not given), the Percent Effect in test [1] was -3.7%; in test [2] it was 18.9%; in test [3] it was 68.7%; in the test with Trypanosoma cruzi, 2.23%; in [4], -3.85%; in test [5] it was 27.7%. Besides, the Percent Effect is -0.84% in the test listed under Homo sapiens, 7.98% in test [6], 17.1% in test [7] and 44.8% in [8].

For the compound `COC(=O)CC(c1ccccc1)c1oc(C)cc(=O)c1O` (stereo not given), the Percent Effect was -10.4% in test [1]; 0% in test [2]; 4.84% in test [3]; -5.33% in the test with Trypanosoma cruzi; -1.75% in test [4]; 1.71% in [5]. Besides, the Percent Effect in the test listed under Homo sapiens was 6.47%; in test [6], 1.6%; in test [7], 0%; in [8], -1.53%.

In the case of `COCCc1noc(CNC2CCSC2)n1` (stereo not given), the Percent Effect is -5.2% in test [1]; 5.41% in test [2]; 11.7% in test [3]; 7.66% in the test on Trypanosoma cruzi; 1.75% in test [4]; 9.93% in test [5]. In addition, the Percent Effect is -4.93% in the test filed under Homo sapiens, 5.85% in test [6], 17.1% in test [7] and -3.46% in [8].

Take `CN1CC(c2ccccc2)CC2(CCN(CC(=O)N(C)C)CC2)C1` (stereo not given): the Percent Effect in [1] is -6.25%; in test [2] it was 5.41%; in test [3], 9.32%; in the test with Trypanosoma cruzi it was 8.44%; in test [4] it was -3.85%; in [5], 9.42%. In addition, the Percent Effect is -25% in the test listed under Homo sapiens, 1.6% in [6], 17.1% in test [7] and -2.37% in [8].

As to `Cc1nc(C)n(CC2CCCN2Cc2nc3ccccc3nc2C)n1` (stereo not given), the Percent Effect in [1] is -4.08%; in test [2], 0%; in test [3] it was 4.74%; in the test with Trypanosoma cruzi, -0.402%; in test [4], 1.33%; in [5], 15.5%. Moreover, the Percent Effect is 2.68% in the test filed under Homo sapiens, 5.79% in test [6], 7.69% in [7] and -11.7% in test [8].

Turning to `Cn1ccc(C(=O)NCc2cccc(N3CCCCC3=O)c2)cc1=O`, the Percent Effect was 2.38% in test [1]; 13% in [2]; 8.44% in test [3]; -0.373% with Trypanosoma cruzi; -2.66% in [4]; 27.5% in test [5]. Also, the Percent Effect is 14.9% in the test filed under Homo sapiens, 9.8% in [6], 21.2% in test [7] and -9.09% in [8].

Regarding `O=C(CN1CCCS1(=O)=O)NCCOc1ccc2c(c1)CCC2`, the Percent Effect was -6.62% in [1]; 2.56% in test [2]; 4.23% in [3]; 3.66% with Trypanosoma cruzi; 5.74% in test [4]; -10.2% in [5]. In addition, the Percent Effect is 6.45% in the test filed under Homo sapiens, 1.44% in test [6], 6.02% in test [7] and -2.78% in test [8].

As to `Cc1cc(CN(C)C(=O)c2ccc(C(F)(F)F)nc2)no1`, the Percent Effect in [1] is -1.51%; in test [2], -2.67%; in [3], 3.03%; with Trypanosoma cruzi, -3.61%; in test [4] it was 3.1%; in test [5] it was 1.27%. The Percent Effect in the test filed under Homo sapiens was -6.24%; in test [6] it was -1.58%; in test [7] it was 5.13%; in [8], 14.8%.
